Test results as given in paper PMC9911399, “Two distinct binding modes provide the RNA-binding protein RbFox with extraordinary sequence specificity”.
Numbering of substitutions follows the chain as printed; changes in the protein carry UniProt numbers. Over roughly 16,000 sequences, “ka relative to ugcaugu” has its median near 0.096; the highest 2% begin near 0.35. The list comes from a sample in which the highest values are over-represented; it also holds similar and randomly drawn sequences.

B1: AACCCAG (DNA:RNA)
RNA: GGGAGACCGGAAUUCAGAUUGUCCAACCCAGUUAAAUCCCGUCGUAGCCACCA
DNA 1: CAATCTGAATTCCGGTCTCCC
DNA 2: TGGTGGCTACGACGGGATT
B2: CCAAUCA (DNA:RNA)
RNA: GGGAGACCGGAAUUCAGAUUGUCCCCAAUCAUUAAAUCCCGUCGUAGCCACCA
DNA 1: CAATCTGAATTCCGGTCTCCC
DNA 2: TGGTGGCTACGACGGGATT
B3: UCAGUGG (DNA:RNA)
RNA: B2 RNA with C25U, A28G, C30G, A31G
DNA 1: CAATCTGAATTCCGGTCTCCC
DNA 2: TGGTGGCTACGACGGGATT
B4: AGUUGAG (DNA:RNA)
RNA: B1 RNA with A26G, C27U, C28U, C29G
DNA 1: CAATCTGAATTCCGGTCTCCC
DNA 2: TGGTGGCTACGACGGGATT
B5: AUAGCCG (DNA:RNA)
RNA: B1 RNA with A26U, C27A, C28G, A30C
DNA 1: CAATCTGAATTCCGGTCTCCC
DNA 2: TGGTGGCTACGACGGGATT
B6: AAGUGAG (DNA:RNA)
RNA: B1 RNA with C27G, C28U, C29G
DNA 1: CAATCTGAATTCCGGTCTCCC
DNA 2: TGGTGGCTACGACGGGATT
B7: UGCAUUA (DNA:RNA)
RNA: B2 RNA with C25U, C26G, A27C, C30U
DNA 1: CAATCTGAATTCCGGTCTCCC
DNA 2: TGGTGGCTACGACGGGATT
B8: UGCAUCA (DNA:RNA)
RNA: B2 RNA with C25U, C26G, A27C
DNA 1: CAATCTGAATTCCGGTCTCCC
DNA 2: TGGTGGCTACGACGGGATT
B9: UGCAUGG (DNA:RNA)
RNA: B1 RNA with A25U, A26G, C28A, C29U, A30G
DNA 1: CAATCTGAATTCCGGTCTCCC
DNA 2: TGGTGGCTACGACGGGATT
B10: UGCAUAA (DNA:RNA)
RNA: B2 RNA with C25U, C26G, A27C, C30A
DNA 1: CAATCTGAATTCCGGTCTCCC
DNA 2: TGGTGGCTACGACGGGATT
B11: UGCGUGG (DNA:RNA)
RNA: B1 RNA with A25U, A26G, C28G, C29U, A30G
DNA 1: CAATCTGAATTCCGGTCTCCC
DNA 2: TGGTGGCTACGACGGGATT
B12: UGCGUCA (DNA:RNA)
RNA: B2 RNA with C25U, C26G, A27C, A28G
DNA 1: CAATCTGAATTCCGGTCTCCC
DNA 2: TGGTGGCTACGACGGGATT
B13: UGCCUGG (DNA:RNA)
RNA: B1 RNA with A25U, A26G, C29U, A30G
DNA 1: CAATCTGAATTCCGGTCTCCC
DNA 2: TGGTGGCTACGACGGGATT
B14: UGCAUGA (DNA:RNA)
RNA: B2 RNA with C25U, C26G, A27C, C30G
DNA 1: CAATCTGAATTCCGGTCTCCC
DNA 2: TGGTGGCTACGACGGGATT
B15: UCCUGCA (DNA:RNA)
RNA: B2 RNA with C25U, A27C, A28U, U29G
DNA 1: CAATCTGAATTCCGGTCTCCC
DNA 2: TGGTGGCTACGACGGGATT
B16: GCCAUCG (DNA:RNA)
RNA: B2 RNA with C25G, A27C, A31G
DNA 1: CAATCTGAATTCCGGTCTCCC
DNA 2: TGGTGGCTACGACGGGATT
B17: GUCAUAC (DNA:RNA)
RNA: B1 RNA with A25G, A26U, C28A, C29U, G31C
DNA 1: CAATCTGAATTCCGGTCTCCC
DNA 2: TGGTGGCTACGACGGGATT
B18: AUUUCGA (DNA:RNA)
RNA: B1 RNA with A26U, C27U, C28U, A30G, G31A
DNA 1: CAATCTGAATTCCGGTCTCCC
DNA 2: TGGTGGCTACGACGGGATT
B19: AAACAAG (DNA:RNA)
RNA: B1 RNA with C27A, C29A
DNA 1: CAATCTGAATTCCGGTCTCCC
DNA 2: TGGTGGCTACGACGGGATT
B20: UAAUACC (DNA:RNA)
RNA: B2 RNA with C25U, C26A, A28U, U29A, A31C
DNA 1: CAATCTGAATTCCGGTCTCCC
DNA 2: TGGTGGCTACGACGGGATT
B21: AGCUAUA (DNA:RNA)
RNA: B1 RNA with A26G, C28U, C29A, A30U, G31A
DNA 1: CAATCTGAATTCCGGTCTCCC
DNA 2: TGGTGGCTACGACGGGATT
B22: AGUGGCA (DNA:RNA)
RNA: B2 RNA with C25A, C26G, A27U, A28G, U29G
DNA 1: CAATCTGAATTCCGGTCTCCC
DNA 2: TGGTGGCTACGACGGGATT
B23: CAAAUUG (DNA:RNA)
RNA: B2 RNA with C26A, C30U, A31G
DNA 1: CAATCTGAATTCCGGTCTCCC
DNA 2: TGGTGGCTACGACGGGATT
B24: GGGGGUG (DNA:RNA)
RNA: B1 RNA with A25G, A26G, C27G, C28G, C29G, A30U
DNA 1: CAATCTGAATTCCGGTCTCCC
DNA 2: TGGTGGCTACGACGGGATT
B25: CCGGGUG (DNA:RNA)
RNA: B2 RNA with A27G, A28G, U29G, C30U, A31G
DNA 1: CAATCTGAATTCCGGTCTCCC
DNA 2: TGGTGGCTACGACGGGATT
B26: GCGGGUG (DNA:RNA)
RNA: B1 RNA with A25G, A26C, C27G, C28G, C29G, A30U
DNA 1: CAATCTGAATTCCGGTCTCCC
DNA 2: TGGTGGCTACGACGGGATT
B27: GGGGGUC (DNA:RNA)
RNA: GGGAGACCGGAAUUCAGAUUGUCCGGGGGUCUUAAAUCCCGUCGUAGCCACCA
DNA 1: CAATCTGAATTCCGGTCTCCC
DNA 2: TGGTGGCTACGACGGGATT
B28: GGGUGUC (DNA:RNA)
RNA: B27 RNA with G28U
DNA 1: CAATCTGAATTCCGGTCTCCC
DNA 2: TGGTGGCTACGACGGGATT
B29: GGGUGUG (DNA:RNA)
RNA: B27 RNA with G28U, C31G
DNA 1: CAATCTGAATTCCGGTCTCCC
DNA 2: TGGTGGCTACGACGGGATT
B30: GGUCUGG (DNA:RNA)
RNA: B1 RNA with A25G, A26G, C27U, C29U, A30G
DNA 1: CAATCTGAATTCCGGTCTCCC
DNA 2: TGGTGGCTACGACGGGATT
B31: ACUUCCA (DNA:RNA)
RNA: B2 RNA with C25A, A27U, A28U, U29C
DNA 1: CAATCTGAATTCCGGTCTCCC
DNA 2: TGGTGGCTACGACGGGATT

Target: T1, RBFOX1 RRM RbFoxmut (Fox-RRM*) (Homo sapiens, UniProt Q9NWB1 109-208, R118D;E147R;N151S;E152T)
T1 sequence: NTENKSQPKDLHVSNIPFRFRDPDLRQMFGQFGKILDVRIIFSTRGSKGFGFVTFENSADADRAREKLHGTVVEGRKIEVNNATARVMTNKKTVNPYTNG
Test: EMSA; HiTS-Eq, 1 nM pool, 10 min; buffer printed only for the single-RNA assays: 10 mM Tris pH 7.5, 150 mM NaCl, 3.4 mM EDTA, 0.001% NP-40, 30 C
Conditions: tags: His6 N-terminal (pET28a); label: 5' 32P
Outline: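 Purified RbFox RRM, wild type or mutant, was incubated for 10 min in 50 µL with 1 nM of a 5′-radiolabelled RNA pool carrying 7 randomized nucleotides, whose flanks were annealed to DNA oligonucleotides, over a series of increasing protein concentrations. Unbound RNA was resolved on 8% native PAGE, cut out, reverse-transcribed, barcoded by PCR and sequenced on an Illumina HiSeq 2500. Relative association constants were derived from changes in read counts for each RNA species versus the control reaction and normalised to the cognate motif.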

**Q.** B1 was tested. Which binding signal did it give?
**A.** 0.0936 KA relative to UGCAUGU

**Q.** Which binding signal does the source give for B2 here?
**A.** 0.0737 KA relative to UGCAUGU

**Q.** With B3 as the binder, how does the binding signal read?
**A.** 0.101 KA relative to UGCAUGU

**Q.** Which binding signal does the source give for B4 here?
**A.** 0.133 KA relative to UGCAUGU

**Q.** With B5 as the binder, how does the binding signal read?
**A.** 0.119 KA relative to UGCAUGU

**Q.** With B6 as the binder, how does the binding signal read?
**A.** 0.137 KA relative to UGCAUGU

**Q.** How did the binding signal turn out when B7 was run?
**A.** 0.163 KA relative to UGCAUGU

**Q.** Which binding signal does the source give for B8 here?
**A.** 0.565 KA relative to UGCAUGU

**Q.** For B9, which binding signal is on record?
**A.** 0.935 KA relative to UGCAUGU

**Q.** How did the binding signal turn out when B10 was run?
**A.** 0.146 KA relative to UGCAUGU

**Q.** With B11 as the binder, how does the binding signal read?
**A.** 0.138 KA relative to UGCAUGU

**Q.** With B12 as the binder, how does the binding signal read?
**A.** 0.155 KA relative to UGCAUGU

**Q.** Which binding signal does the source give for B13 here?
**A.** 0.233 KA relative to UGCAUGU

**Q.** How did the binding signal turn out when B14 was run?
**A.** 0.692 KA relative to UGCAUGU

**Q.** Which binding signal does the source give for B15 here?
**A.** 0.24 KA relative to UGCAUGU

**Q.** B16 was tested. Which binding signal did it give?
**A.** 0.0927 KA relative to UGCAUGU

**Q.** Which binding signal does the source give for B17 here?
**A.** 0.1 KA relative to UGCAUGU

**Q.** With B18 as the binder, how does the binding signal read?
**A.** 0.114 KA relative to UGCAUGU

**Q.** Which binding signal does the source give for B19 here?
**A.** 0.0927 KA relative to UGCAUGU

**Q.** B20 was tested. Which binding signal did it give?
**A.** 0.0785 KA relative to UGCAUGU

**Q.** For B21, which binding signal is on record?
**A.** 0.14 KA relative to UGCAUGU

**Q.** B22 was tested. Which binding signal did it give?
**A.** 0.144 KA relative to UGCAUGU

**Q.** Which binding signal does the source give for B23 here?
**A.** 0.117 KA relative to UGCAUGU

**Q.** With B24 as the binder, how does the binding signal read?
**A.** 0.289 KA relative to UGCAUGU

**Q.** B25 was tested. Which binding signal did it give?
**A.** 0.163 KA relative to UGCAUGU

**Q.** With B26 as the binder, how does the binding signal read?
**A.** 0.194 KA relative to UGCAUGU

**Q.** How did the binding signal turn out when B27 was run?
**A.** 0.201 KA relative to UGCAUGU

**Q.** How did the binding signal turn out when B28 was run?
**A.** 0.368 KA relative to UGCAUGU

**Q.** For B29, which binding signal is on record?
**A.** 0.441 KA relative to UGCAUGU

**Q.** B30 was tested. Which binding signal did it give?
**A.** 0.153 KA relative to UGCAUGU

**Q.** B31 was tested. Which binding signal did it give?
**A.** 0.0542 KA relative to UGCAUGU
